# Reference: ChEMBL document CHEMBL1961873, “Compounds: GSK PKIS; Assays: Nanosyn kinase panel” (2012)
# Experiments:
# [1] = molecular target: Tyrosine-protein kinase SYK (Homo sapiens) (UniProt P43405); settings: at 1 µM
# [2] = molecular target: T1, Tyrosine-protein kinase Tec (Homo sapiens) (UniProt P42680); settings: at 0.1 µM
# T1 sequence (whole entry): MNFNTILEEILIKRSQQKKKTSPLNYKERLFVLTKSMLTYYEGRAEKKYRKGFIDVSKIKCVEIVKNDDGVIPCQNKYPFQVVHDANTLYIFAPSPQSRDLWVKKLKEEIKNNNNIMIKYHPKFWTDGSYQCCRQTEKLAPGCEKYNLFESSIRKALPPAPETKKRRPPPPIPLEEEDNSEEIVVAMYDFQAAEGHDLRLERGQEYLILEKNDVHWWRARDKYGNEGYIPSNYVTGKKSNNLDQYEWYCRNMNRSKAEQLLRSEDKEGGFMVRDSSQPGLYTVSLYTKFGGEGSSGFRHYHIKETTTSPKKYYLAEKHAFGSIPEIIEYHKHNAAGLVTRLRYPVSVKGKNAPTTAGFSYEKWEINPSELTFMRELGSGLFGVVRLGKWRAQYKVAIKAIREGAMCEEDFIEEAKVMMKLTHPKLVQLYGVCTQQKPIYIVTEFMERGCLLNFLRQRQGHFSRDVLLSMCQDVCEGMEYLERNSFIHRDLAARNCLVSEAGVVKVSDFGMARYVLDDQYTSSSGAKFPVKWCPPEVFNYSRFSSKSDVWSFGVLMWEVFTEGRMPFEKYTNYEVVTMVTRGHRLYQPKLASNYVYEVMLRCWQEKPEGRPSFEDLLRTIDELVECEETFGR
# [3] = molecular target: T1, Tyrosine-protein kinase Tec (Homo sapiens); settings: at 1 µM
# [4] = molecular target: Angiopoietin-1 receptor (Homo sapiens) (UniProt Q02763); settings: at 0.1 µM
# [5] = molecular target: Angiopoietin-1 receptor (Homo sapiens) (UniProt Q02763); settings: at 1 µM
# [6] = molecular target: T2, Non-receptor tyrosine-protein kinase TNK1 (Homo sapiens) (UniProt Q13470); settings: at 0.1 µM
# T2 sequence (whole entry): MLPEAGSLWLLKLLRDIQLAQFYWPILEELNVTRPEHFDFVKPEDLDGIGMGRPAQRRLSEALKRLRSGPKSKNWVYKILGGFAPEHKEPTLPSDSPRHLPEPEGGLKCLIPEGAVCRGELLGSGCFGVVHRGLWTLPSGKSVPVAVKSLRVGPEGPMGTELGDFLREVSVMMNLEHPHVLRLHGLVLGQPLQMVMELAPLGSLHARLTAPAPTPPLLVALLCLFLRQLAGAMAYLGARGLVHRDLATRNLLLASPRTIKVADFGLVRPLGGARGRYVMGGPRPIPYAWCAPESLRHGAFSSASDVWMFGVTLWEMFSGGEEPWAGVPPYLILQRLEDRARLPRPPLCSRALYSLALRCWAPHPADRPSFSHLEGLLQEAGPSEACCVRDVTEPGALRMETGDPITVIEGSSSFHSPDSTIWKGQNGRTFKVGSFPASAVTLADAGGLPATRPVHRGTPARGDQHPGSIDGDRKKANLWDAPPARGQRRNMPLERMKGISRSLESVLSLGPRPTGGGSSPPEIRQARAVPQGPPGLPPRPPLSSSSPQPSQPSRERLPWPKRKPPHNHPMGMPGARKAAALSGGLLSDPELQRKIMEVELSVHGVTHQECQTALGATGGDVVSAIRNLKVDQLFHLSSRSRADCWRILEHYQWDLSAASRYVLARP
# [7] = molecular target: T2, Non-receptor tyrosine-protein kinase TNK1 (Homo sapiens); settings: at 1 µM
# [8] = molecular target: Activated CDC42 kinase 1 (Homo sapiens) (UniProt Q07912); settings: at 0.1 µM
# [9] = molecular target: Activated CDC42 kinase 1 (Homo sapiens) (UniProt Q07912); settings: at 1 µM
# [10] = molecular target: High affinity nerve growth factor receptor (Homo sapiens) (UniProt P04629); settings: at 0.1 µM
# [11] = molecular target: High affinity nerve growth factor receptor (Homo sapiens) (UniProt P04629); settings: at 1 µM
# [12] = molecular target: BDNF/NT-3 growth factors receptor (Homo sapiens) (UniProt Q16620); settings: at 0.1 µM
# [13] = molecular target: BDNF/NT-3 growth factors receptor (Homo sapiens) (UniProt Q16620); settings: at 1 µM
# [14] = molecular target: NT-3 growth factor receptor (Homo sapiens) (UniProt Q16288); settings: at 0.1 µM
# [15] = molecular target: NT-3 growth factor receptor (Homo sapiens) (UniProt Q16288); settings: at 1 µM
# [16] = molecular target: T3, Tyrosine-protein kinase TXK (Homo sapiens) (UniProt P42681); settings: at 0.1 µM
# T3 sequence (whole entry): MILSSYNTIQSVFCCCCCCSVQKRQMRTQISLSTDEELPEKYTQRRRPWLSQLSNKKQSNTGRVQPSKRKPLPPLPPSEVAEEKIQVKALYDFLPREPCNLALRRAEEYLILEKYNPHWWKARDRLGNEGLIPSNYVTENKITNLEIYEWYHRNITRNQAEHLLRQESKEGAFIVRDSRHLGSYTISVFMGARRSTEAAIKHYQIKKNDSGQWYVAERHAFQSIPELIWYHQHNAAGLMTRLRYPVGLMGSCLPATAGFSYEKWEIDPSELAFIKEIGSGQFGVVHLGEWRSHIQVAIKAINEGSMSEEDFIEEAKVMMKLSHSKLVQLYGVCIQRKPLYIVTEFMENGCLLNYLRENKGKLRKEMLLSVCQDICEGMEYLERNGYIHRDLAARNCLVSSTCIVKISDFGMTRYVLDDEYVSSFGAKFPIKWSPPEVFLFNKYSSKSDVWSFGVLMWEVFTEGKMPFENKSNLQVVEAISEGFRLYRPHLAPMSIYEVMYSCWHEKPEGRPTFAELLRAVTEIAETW
# [17] = molecular target: T3, Tyrosine-protein kinase TXK (Homo sapiens); settings: at 1 µM
# [18] = molecular target: Non-receptor tyrosine-protein kinase TYK2 (Homo sapiens) (UniProt P29597); settings: at 0.1 µM;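 also: each value is a mean of the inhibition readings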
# [19] = molecular target: T4, Dual specificity protein kinase TTK (Homo sapiens) (UniProt P33981); settings: at 1 µM;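 also: reported figures are mean TTK inhibition at 1 µM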
# T4 sequence (whole entry): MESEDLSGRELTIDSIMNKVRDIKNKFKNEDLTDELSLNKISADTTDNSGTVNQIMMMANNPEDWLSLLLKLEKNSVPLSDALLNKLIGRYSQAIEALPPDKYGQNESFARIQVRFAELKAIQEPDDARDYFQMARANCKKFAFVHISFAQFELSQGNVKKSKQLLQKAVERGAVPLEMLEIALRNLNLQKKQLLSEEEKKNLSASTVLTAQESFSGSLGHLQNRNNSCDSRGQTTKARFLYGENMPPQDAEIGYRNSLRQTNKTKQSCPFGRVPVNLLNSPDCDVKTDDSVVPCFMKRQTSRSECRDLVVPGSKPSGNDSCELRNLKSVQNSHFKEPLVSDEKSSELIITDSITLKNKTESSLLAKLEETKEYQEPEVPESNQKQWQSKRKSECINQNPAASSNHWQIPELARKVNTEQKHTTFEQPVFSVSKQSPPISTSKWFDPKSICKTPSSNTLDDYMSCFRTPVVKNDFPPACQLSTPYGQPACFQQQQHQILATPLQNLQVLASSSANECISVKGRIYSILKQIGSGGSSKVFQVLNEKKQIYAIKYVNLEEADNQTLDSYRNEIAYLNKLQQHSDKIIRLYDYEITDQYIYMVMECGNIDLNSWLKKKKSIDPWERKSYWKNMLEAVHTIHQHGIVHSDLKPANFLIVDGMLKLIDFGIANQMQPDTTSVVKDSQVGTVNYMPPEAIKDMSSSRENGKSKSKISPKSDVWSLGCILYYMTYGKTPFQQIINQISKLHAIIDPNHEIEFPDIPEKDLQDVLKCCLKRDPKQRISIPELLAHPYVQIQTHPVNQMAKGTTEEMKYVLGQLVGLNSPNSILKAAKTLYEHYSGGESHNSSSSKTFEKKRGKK
# [20] = molecular target: T5, Aurora kinase A (Homo sapiens) (UniProt O14965); settings: at 0.1 µM;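 also: each reported value is a mean percent inhibition of Aurora-A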
# T5 sequence (whole entry): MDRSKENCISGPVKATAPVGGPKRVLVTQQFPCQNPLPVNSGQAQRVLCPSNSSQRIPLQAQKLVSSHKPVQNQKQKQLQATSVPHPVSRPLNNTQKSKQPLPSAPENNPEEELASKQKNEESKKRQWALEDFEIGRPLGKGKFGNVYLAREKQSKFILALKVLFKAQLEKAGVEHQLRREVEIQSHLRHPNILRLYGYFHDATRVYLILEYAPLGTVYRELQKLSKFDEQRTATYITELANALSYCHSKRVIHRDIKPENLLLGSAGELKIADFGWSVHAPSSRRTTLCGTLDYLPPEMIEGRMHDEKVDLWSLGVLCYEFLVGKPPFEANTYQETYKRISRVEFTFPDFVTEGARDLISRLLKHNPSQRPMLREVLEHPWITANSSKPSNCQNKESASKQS
# Sequence of High affinity nerve growth factor receptor (Homo sapiens) (P04629 33-796 limits assumed): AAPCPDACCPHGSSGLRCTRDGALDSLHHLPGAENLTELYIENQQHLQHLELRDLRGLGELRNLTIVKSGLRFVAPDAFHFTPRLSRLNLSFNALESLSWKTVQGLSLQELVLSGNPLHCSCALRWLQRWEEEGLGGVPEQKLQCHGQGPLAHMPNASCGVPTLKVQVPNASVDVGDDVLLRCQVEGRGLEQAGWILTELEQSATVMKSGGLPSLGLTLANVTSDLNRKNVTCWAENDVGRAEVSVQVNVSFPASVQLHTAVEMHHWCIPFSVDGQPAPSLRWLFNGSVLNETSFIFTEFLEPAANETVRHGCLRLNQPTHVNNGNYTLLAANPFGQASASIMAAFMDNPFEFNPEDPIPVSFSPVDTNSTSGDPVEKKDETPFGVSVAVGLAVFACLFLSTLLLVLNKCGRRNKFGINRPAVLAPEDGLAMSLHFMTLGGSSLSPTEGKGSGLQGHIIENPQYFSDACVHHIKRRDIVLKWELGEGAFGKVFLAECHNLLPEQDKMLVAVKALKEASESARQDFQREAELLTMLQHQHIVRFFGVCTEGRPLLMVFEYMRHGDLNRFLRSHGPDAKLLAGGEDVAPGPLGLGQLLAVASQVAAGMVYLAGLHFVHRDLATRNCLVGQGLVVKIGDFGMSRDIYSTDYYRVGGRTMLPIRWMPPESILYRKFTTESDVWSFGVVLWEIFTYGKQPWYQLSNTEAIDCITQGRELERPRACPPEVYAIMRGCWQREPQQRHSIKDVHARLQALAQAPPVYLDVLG
# Sequence of NT-3 growth factor receptor (Homo sapiens) (Q16288 32-839 limits assumed): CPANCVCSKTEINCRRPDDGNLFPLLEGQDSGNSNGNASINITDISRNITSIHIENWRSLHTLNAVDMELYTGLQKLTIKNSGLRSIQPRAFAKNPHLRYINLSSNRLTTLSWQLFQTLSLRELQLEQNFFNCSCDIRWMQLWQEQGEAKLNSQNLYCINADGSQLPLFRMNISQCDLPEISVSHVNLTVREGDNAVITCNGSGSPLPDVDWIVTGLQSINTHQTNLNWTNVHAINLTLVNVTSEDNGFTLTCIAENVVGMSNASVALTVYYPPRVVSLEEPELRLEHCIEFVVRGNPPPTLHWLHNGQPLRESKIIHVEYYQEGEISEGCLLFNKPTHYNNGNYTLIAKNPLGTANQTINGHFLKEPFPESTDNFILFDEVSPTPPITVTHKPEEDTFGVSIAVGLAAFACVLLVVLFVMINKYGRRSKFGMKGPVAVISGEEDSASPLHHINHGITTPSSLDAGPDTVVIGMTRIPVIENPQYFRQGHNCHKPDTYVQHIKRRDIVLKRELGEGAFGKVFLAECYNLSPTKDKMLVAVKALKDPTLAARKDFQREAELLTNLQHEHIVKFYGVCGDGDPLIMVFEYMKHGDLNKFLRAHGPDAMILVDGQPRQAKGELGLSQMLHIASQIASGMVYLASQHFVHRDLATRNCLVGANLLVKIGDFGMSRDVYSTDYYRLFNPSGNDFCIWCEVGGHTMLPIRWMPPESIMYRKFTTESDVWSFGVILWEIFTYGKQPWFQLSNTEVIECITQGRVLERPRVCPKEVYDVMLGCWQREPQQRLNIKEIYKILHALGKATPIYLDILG
# Sequence of Non-receptor tyrosine-protein kinase TYK2 (Homo sapiens) (P29597 whole entry): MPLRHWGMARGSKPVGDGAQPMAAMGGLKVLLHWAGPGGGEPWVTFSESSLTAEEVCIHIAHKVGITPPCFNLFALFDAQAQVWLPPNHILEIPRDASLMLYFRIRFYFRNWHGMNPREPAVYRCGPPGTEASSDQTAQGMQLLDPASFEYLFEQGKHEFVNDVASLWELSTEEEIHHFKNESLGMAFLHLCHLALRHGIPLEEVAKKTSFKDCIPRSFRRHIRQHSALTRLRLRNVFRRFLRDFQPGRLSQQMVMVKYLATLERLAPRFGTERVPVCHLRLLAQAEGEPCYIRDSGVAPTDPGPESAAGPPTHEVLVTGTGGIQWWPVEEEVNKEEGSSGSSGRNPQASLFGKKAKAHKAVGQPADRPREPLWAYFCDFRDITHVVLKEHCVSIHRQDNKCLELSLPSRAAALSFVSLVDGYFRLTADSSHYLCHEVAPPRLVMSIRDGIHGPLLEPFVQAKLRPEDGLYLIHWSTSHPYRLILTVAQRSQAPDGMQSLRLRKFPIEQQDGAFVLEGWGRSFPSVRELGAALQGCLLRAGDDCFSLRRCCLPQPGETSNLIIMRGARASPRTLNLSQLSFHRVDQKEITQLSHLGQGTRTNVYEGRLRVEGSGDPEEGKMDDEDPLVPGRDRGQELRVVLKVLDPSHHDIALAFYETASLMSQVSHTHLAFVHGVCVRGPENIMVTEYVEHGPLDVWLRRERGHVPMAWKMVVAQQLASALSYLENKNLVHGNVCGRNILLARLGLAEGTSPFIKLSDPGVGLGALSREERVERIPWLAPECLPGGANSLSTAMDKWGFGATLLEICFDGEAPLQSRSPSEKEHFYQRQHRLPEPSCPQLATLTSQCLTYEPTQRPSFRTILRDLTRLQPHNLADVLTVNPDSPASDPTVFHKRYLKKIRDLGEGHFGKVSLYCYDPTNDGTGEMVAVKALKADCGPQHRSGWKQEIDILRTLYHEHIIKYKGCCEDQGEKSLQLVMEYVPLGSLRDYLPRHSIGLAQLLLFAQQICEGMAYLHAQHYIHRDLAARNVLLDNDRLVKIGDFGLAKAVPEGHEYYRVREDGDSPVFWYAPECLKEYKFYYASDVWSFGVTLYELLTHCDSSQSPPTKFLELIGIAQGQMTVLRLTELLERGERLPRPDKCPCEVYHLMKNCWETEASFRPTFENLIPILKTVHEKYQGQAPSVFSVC
# Sequence of Activated CDC42 kinase 1 (Homo sapiens) (Q07912 whole entry, looked up): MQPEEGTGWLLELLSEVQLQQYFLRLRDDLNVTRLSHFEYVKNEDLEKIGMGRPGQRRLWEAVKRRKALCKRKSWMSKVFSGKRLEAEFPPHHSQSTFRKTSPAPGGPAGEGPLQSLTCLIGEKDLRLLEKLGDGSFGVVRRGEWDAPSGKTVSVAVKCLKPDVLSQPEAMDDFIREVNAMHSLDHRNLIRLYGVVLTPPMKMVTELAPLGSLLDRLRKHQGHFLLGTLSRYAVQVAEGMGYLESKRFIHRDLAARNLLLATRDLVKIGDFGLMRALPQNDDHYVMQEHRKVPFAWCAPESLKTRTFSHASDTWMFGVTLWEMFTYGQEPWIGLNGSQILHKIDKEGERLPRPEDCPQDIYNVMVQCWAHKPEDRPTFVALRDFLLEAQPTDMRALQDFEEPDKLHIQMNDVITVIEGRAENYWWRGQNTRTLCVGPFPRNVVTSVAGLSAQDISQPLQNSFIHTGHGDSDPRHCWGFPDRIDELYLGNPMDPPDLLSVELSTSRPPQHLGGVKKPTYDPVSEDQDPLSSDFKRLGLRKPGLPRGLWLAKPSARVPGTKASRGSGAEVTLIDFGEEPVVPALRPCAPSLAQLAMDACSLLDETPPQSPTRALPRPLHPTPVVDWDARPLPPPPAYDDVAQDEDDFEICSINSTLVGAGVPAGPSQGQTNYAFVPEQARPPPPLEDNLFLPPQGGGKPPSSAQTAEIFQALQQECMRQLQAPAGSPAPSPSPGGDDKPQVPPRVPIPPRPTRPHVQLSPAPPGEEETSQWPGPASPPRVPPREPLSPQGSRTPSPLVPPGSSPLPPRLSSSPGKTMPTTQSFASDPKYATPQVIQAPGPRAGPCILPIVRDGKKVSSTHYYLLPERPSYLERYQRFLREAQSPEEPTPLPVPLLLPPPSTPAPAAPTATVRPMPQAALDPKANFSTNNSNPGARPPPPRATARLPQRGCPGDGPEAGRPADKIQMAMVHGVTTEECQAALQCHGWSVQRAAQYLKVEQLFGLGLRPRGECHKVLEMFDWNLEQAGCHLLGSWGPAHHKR
# Sequence of Angiopoietin-1 receptor (Homo sapiens) (Q02763 whole entry): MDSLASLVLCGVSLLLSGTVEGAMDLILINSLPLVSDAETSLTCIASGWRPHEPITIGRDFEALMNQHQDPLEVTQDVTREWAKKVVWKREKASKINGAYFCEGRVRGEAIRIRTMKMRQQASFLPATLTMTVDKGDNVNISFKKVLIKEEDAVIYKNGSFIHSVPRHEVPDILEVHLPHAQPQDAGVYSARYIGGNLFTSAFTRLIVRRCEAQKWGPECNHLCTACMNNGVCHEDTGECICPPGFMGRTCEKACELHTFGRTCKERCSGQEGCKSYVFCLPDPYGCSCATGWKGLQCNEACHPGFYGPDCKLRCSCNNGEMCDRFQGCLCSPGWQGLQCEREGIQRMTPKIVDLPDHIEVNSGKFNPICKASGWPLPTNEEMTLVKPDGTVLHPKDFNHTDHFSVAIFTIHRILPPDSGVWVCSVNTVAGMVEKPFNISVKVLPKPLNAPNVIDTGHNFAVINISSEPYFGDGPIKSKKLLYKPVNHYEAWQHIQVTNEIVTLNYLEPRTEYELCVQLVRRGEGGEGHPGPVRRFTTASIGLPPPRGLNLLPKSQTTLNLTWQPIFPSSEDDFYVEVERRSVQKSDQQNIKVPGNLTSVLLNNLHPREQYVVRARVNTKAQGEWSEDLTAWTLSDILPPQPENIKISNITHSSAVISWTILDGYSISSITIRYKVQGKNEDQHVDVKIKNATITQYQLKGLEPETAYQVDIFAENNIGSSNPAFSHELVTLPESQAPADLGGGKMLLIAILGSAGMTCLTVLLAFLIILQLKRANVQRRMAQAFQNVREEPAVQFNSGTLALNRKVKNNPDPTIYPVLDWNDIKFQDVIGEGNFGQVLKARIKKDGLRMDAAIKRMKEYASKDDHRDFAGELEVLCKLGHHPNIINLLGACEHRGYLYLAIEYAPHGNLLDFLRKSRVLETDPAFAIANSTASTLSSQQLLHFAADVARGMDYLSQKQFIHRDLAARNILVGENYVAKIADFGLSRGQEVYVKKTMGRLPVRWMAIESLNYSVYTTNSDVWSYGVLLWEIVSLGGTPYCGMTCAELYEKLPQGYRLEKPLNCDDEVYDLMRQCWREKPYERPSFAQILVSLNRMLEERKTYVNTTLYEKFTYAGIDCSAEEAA
structure (smiles),measurement,setting,value
N#Cc1c(NC(=O)c2ccccc2F)sc2c1CCCC2,inhibition,[1],0.42%
same,inhibition,[2],-1.7%
same,inhibition,[3],0.35%
same,inhibition,[4],-1.22%
same,inhibition,[5],3.44%
same,inhibition,[6],-2.62%
same,inhibition,[7],-0.58%
same,inhibition,[8],-0.05%
same,inhibition,[9],3%
same,inhibition,[10],-0.84%
same,inhibition,[11],-2.78%
same,inhibition,[12],-1.85%
same,inhibition,[13],-1.97%
same,inhibition,[14],0.83%
same,inhibition,[15],-1.95%
same,inhibition,[16],-0.16%
same,inhibition,[17],1.71%
same,inhibition,[18],2.79%
same,inhibition,[19],1.13%
same,inhibition,[20],-0.7%
Oc1cccc(-c2nc(-c3ccccc3)[nH]c2-c2ccncc2)c1,inhibition,[1],1.53%
same,inhibition,[2],5.02%
same,inhibition,[3],9.92%
same,inhibition,[4],3.23%
same,inhibition,[5],15.7%
same,inhibition,[6],3.62%
same,inhibition,[7],12.3%
same,inhibition,[8],1.47%
same,inhibition,[9],2.85%
same,inhibition,[10],3.43%
same,inhibition,[11],5.31%
same,inhibition,[12],3.82%
same,inhibition,[13],5.72%
same,inhibition,[14],4.99%
same,inhibition,[15],7.3%
same,inhibition,[16],3.28%
same,inhibition,[17],13.8%
same,inhibition,[18],-1.97%
same,inhibition,[19],12.4%
same,inhibition,[20],2.96%
CN(c1ccc(NC(=O)Nc2ccc(OC(F)(F)F)cc2)cc1)c1ccnc(Nc2cccc(S(N)(=O)=O)c2)n1,inhibition,[2],0.44%
same,inhibition,[3],7.04%
same,inhibition,[4],36%
same,inhibition,[5],79.2%
same,inhibition,[6],21.4%
same,inhibition,[7],82.2%
same,inhibition,[8],0.67%
same,inhibition,[9],4.69%
same,inhibition,[10],30%
same,inhibition,[11],90.5%
same,inhibition,[12],34.7%
same,inhibition,[13],82.6%
same,inhibition,[14],30.1%
same,inhibition,[15],87.1%
same,inhibition,[16],-0.18%
same,inhibition,[17],8.63%
same,inhibition,[18],-1.91%
same,inhibition,[19],6.4%
same,inhibition,[20],7.93%
NS(=O)(=O)c1cccc(-c2cc3ccncc3cc2OCc2ccccc2)c1,inhibition,[1],-1.17%
same,inhibition,[2],5.34%
same,inhibition,[3],8.79%
same,inhibition,[4],4.31%
same,inhibition,[5],7.65%
same,inhibition,[6],1.24%
same,inhibition,[7],4.7%
same,inhibition,[8],0.71%
same,inhibition,[9],1.65%
same,inhibition,[10],1.41%
same,inhibition,[11],5.54%
same,inhibition,[12],2.94%
same,inhibition,[13],6.23%
same,inhibition,[14],1.81%
same,inhibition,[15],6.72%
same,inhibition,[16],4.1%
same,inhibition,[17],10.2%
same,inhibition,[18],-2.99%
same,inhibition,[19],11.2%
same,inhibition,[20],3.18%
Cc1cc(Cl)cc2c1NC(=O)C2=NNc1ccc(S(N)(=O)=O)cc1,inhibition,[1],0.95%
same,inhibition,[2],2.23%
same,inhibition,[3],1.43%
same,inhibition,[4],2.08%
same,inhibition,[5],2.32%
same,inhibition,[6],-0.6%
same,inhibition,[7],7.55%
same,inhibition,[8],0.54%
same,inhibition,[9],1.92%
same,inhibition,[10],-1.82%
same,inhibition,[11],2.26%
same,inhibition,[12],1.15%
same,inhibition,[13],4.46%
same,inhibition,[14],1.2%
same,inhibition,[15],3.59%
same,inhibition,[16],2.77%
same,inhibition,[17],3.71%
same,inhibition,[18],-5.56%
same,inhibition,[19],9.15%
same,inhibition,[20],1.75%
